# Test results published in PubChem BioAssay (Tox21).
# Unmarked numbers belong to inactive results. Calls of active or inactive are those of the source. Calls come from the whole dose curve; as a rule, active = well fitted curve in the direction sought with a large enough effect in the repeat runs; inconclusive = weak or mixed curves; inactive = flat fitted curve, though single readings scatter.
# Assay: qHTS assay to test for compound auto fluorescence at 590 nm (red) in HEK293 cells (AID 720679)
# Conditions: red autofluorescence 540/590 nm; series mostly up to 91.3 µM
# From the text: National Center for Advancing Translational Sciences [NCATS]
# NIH Chemical Genomics Center [NCGC]
# U.S. Environmental Protection Agency [EPA]
# National Institutes of Environmental Health Sciences [NIEHS]
# National Toxicology Program [NTP]
# U.S. Food and Drug Administration [FDA]
# Compound auto fluorescence often interferes with screening of the compound library against various biological targets and signaling pathways. Some of these compounds may have fluorophoric properties. Such properties may interfere with the assay outputs resulting in false positives and/or negatives. To decrease such complications and ensure the compound activities are relevant in terms of biological response, the Tox21 10K compound library was screened for auto fluorescence.
# From the fluorophores used as reporter signals in our screening assays, the auto fluorescence equivalencies of compounds against three fluorophores have been evaluated: Triamterene, Fluorescein and Rose Bengal sodium for blue, green and red fluorescence, respectively. The fluorescence intensities were measured using Excitation/Emission wavelengths at 405/460nm, 485/535nm and 540/590nm for blue, green and red labels, respectively. This assay includes the red fluorescence data.
# Tox21 Assay Protocol Summary:
# 2,000 HEK293 cells in 5 uL of culture medium containing 10% dialyzed FBS per well were dispensed into black wall/clear bottom 1536-well plates using a Multidrop Combi Dispenser (Thermo Scientific). The assay plates were incubated for 4-5 hr at 37C to allow cell attachment to the well bottom, followed by the transfer of 23 nL compound or DMSO vehicle by a pintool work station (Kalypsys, San Diego, CA). After the assay plates were incubated overnight at 37C and 5% CO2, fluorescence intensities in the assay plates were measured by an Envision (PerkinElmer, Shelton, CT) plate reader using three labels for measuring blue, green and red fluorescence at […] 460, 535 and 590nm respectively.
# % is set by controls: 0 for no effect and ±100 for the full control effect.
SMILES,outcome,"fluorescence, % of fluorescent control"
CCCCCCCCCCC,inactive,–
CCOC(=O)OCC/C(SC(=O)OCC)=C(\C)N(C=O)Cc1cnc(C)nc1N,inactive,–
C=CCOc1cc(Cl)ccc1C(=O)NCCN(CC)CC,inactive,–
CNC(=O)NC,inactive,–
Nc1cc(Cl)cc(S(=O)(=O)O)c1O,inactive,–
O=S(=O)(O)CCO,inactive,–
CC(C)COC(=O)COc1ccc(Cl)cc1Cl,inactive,–
Cc1cccc(C(=O)O)c1[N+](=O)[O-],inactive,–
CCS(=O)(=O)CCn1c([N+](=O)[O-])cnc1C,–,0.0006% [at 18.6 µM]
Cc1nc([N+](=O)[O-])cn1-c1ccc([N+](=O)[O-])cc1,inactive,–
COC(OC)C(C)c1ccccc1 (stereo not given),inactive,–
O=C(O)c1ccccc1C(=O)Nc1ccc(S(=O)(=O)Nc2nccs2)cc1,inactive,–
N#CCCOCCOCCC#N,inactive,–
O=C(O)c1c(Cl)ccc(Cl)c1Cl,inactive,–
CC(=O)OCC(=O)[C@@]1(O)[C@H](OC(C)=O)C[C@H]2[C@@H]3CCC4=CC(=O)C=C[C@]4(C)[C@@]3(F)[C@@H](O)C[C@@]21C,inactive,–
O=CN1CCOCC1,inactive,–
CN(C)CCCNCCC#N,inactive,–
C[N+](C)(C)CC(O)CCl (stereo not given),inactive,–
CCCCCCCCCCCCCCCCI,–,0.21% [at 18.6 µM]
COc1ccc(NS(=O)(=O)c2ccc(N)cc2)nn1,–,-0.981% [at 18.6 µM]

SMILES,outcome,"fluorescence, % of fluorescent control"
COc1cc2c3cc1Oc1cc(ccc1O)C[C@@H]1c4c(cc(OC)c(O)c4Oc4ccc(cc4)C[C@@H]3N(C)CC2)CC[N+]1(C)C,inactive,–
CCCCCC(=O)OCC,inactive,–
C=CCOC(=O)c1ccc(C(=O)OCC=C)c(C(=O)OCC=C)c1,inactive,–
CCCOCCOCCOCCO,inactive,–
CC(C)COC(=O)/C=C/c1ccccc1,inactive,–
CC(C)(C)NCCO,inactive,–
CN(C1CCCCC1)S(=O)(=O)c1ccccc1N,inactive,–
CC(C)CCO,inactive,–
O=C(/C=C/c1ccccc1)NCCO,inactive,–
CC(C)CCC(=O)CCC(C)C,inactive,–
CC(=O)c1ccc2c(c1)CCCC2,inactive,–
CC(CC(=O)O)CC(C)(C)C (stereo not given),inactive,–
CCCCCCCCCCCCCCCC(=O)NCCO,inactive,–
C[CH2][Ge]([Cl])([CH2]C)[CH2]C,inactive,–
CC(C)(C)c1ccc(C=O)cc1,inactive,–
CN(C)CCOCCN(C)CCO,inactive,–
CC(=O)/C=C/c1ccco1,inactive,–
Cc1ccccc1OCC1CO1 (stereo not given),inactive,–
CCCCCC1CCCC(=O)O1 (stereo not given),inactive,–
COC(/C=C(\C)CCC=C(C)C)OC,inactive,–
